# Values without a mark were called inactive.
# Legend:
# Assay in all cases: log2 ratio of Biotin-Ahx-Ub-VS probe labelling (fragment/DMSO); higher = less target engagement (more negative = stronger competition), active = hit call of the paper (q ≤ 0.05, log2 ratio ≤ -1)
# Conditions in all cases: compound concentration: 200 uM; treatment time: 3 h
# ALG13 = target: T1, ALG13 (UniProt Q9NP73)
# T1 sequence (whole entry): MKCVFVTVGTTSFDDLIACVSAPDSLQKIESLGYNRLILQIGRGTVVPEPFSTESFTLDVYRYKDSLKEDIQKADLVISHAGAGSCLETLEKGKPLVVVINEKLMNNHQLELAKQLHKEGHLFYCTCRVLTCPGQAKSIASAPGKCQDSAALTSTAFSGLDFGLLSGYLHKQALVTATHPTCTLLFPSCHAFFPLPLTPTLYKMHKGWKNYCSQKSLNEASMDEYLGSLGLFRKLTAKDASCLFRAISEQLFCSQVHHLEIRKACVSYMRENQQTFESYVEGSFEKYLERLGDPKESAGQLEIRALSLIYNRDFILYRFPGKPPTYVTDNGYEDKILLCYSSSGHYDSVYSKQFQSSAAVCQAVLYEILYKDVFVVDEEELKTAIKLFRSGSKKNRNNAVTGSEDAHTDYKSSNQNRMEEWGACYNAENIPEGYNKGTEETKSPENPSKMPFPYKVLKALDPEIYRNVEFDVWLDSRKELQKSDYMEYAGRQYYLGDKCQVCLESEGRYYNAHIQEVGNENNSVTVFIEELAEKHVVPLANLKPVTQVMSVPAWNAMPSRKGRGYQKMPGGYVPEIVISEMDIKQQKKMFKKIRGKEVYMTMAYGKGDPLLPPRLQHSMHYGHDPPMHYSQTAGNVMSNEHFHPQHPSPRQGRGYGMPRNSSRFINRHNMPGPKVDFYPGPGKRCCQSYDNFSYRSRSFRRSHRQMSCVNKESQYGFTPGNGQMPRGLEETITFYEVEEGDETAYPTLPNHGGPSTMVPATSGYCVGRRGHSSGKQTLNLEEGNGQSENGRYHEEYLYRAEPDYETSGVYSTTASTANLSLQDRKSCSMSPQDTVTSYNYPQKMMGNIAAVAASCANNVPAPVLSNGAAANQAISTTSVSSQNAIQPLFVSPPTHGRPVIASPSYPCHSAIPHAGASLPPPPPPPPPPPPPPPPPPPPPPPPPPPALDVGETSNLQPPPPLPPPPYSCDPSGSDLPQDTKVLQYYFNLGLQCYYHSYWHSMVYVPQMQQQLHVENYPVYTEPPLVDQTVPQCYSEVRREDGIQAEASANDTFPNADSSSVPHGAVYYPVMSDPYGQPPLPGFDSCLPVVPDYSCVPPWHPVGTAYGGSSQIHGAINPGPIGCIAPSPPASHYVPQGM
# Procedure, shortened: (§1)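 HEK293T lysate (495 µg per sample, in Tris/CHAPS/IGEPAL buffer with protease inhibitors) was treated in triplicate with fragment at 200 µM or with DMSO for 3 h. It was then treated with Biotin-Ahx-Ub-VS (0.5 µM final) for 1 h. Labelled DUBs were NeutrAvidin-enriched, digested with LysC and trypsin, and run by diaPASEF LC-MS/MS. Spectronaut label-free quantities were global-median-normalised. Values are average log2 ratios fragment/DMSO by unpaired t-test, using proteins with ≥2 unique peptides.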
# ATXN3 = ATXN3 (UniProt P54252)
# Procedure, shortened: as §1
# BAP1 = target: T2, BAP1 (UniProt Q92560)
# T2 sequence (whole entry): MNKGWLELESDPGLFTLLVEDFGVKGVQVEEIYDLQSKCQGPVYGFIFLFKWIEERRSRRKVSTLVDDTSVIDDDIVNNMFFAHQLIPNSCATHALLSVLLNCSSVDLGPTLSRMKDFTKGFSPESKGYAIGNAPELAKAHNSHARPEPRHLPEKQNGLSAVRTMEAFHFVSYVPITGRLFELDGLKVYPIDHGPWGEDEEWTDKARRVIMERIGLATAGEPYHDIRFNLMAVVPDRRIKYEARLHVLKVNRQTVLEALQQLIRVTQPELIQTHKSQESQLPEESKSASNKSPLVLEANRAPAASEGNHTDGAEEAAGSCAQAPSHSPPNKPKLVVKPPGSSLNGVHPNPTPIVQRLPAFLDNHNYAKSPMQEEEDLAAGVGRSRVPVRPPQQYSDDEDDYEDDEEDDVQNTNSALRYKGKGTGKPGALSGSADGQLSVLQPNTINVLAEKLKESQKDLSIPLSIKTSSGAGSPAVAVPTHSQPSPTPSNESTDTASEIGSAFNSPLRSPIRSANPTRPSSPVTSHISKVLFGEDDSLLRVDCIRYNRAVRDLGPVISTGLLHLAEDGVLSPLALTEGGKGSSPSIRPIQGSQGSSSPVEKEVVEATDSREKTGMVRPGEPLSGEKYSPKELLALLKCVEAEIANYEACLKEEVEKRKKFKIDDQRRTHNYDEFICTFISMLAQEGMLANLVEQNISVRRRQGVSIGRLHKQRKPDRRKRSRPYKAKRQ
# Procedure, shortened: as §1
# EIF3F = EIF3F (UniProt O00303)
# Procedure, shortened: as §1
# EIF3H = EIF3H (UniProt O15372)
# Procedure, shortened: as §1
# FAM105A = target: T3, FAM105A (UniProt Q9NUU6)
# T3 sequence (whole entry): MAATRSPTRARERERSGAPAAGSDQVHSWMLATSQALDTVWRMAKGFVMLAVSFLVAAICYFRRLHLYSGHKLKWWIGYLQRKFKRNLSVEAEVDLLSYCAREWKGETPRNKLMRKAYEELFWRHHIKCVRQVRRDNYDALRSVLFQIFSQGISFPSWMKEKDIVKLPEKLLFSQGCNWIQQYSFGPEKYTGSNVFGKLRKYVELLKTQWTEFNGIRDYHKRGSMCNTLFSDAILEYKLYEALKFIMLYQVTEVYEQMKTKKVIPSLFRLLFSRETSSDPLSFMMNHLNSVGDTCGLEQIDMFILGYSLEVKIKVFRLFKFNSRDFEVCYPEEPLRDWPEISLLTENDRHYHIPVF
# Procedure, shortened: as §1
# OTUB1 = OTUB1 (UniProt Q96FW1)
# Procedure, shortened: as §1
# OTUD4 = target: T4, OTUD4 (UniProt Q01804)
# T4 sequence (whole entry): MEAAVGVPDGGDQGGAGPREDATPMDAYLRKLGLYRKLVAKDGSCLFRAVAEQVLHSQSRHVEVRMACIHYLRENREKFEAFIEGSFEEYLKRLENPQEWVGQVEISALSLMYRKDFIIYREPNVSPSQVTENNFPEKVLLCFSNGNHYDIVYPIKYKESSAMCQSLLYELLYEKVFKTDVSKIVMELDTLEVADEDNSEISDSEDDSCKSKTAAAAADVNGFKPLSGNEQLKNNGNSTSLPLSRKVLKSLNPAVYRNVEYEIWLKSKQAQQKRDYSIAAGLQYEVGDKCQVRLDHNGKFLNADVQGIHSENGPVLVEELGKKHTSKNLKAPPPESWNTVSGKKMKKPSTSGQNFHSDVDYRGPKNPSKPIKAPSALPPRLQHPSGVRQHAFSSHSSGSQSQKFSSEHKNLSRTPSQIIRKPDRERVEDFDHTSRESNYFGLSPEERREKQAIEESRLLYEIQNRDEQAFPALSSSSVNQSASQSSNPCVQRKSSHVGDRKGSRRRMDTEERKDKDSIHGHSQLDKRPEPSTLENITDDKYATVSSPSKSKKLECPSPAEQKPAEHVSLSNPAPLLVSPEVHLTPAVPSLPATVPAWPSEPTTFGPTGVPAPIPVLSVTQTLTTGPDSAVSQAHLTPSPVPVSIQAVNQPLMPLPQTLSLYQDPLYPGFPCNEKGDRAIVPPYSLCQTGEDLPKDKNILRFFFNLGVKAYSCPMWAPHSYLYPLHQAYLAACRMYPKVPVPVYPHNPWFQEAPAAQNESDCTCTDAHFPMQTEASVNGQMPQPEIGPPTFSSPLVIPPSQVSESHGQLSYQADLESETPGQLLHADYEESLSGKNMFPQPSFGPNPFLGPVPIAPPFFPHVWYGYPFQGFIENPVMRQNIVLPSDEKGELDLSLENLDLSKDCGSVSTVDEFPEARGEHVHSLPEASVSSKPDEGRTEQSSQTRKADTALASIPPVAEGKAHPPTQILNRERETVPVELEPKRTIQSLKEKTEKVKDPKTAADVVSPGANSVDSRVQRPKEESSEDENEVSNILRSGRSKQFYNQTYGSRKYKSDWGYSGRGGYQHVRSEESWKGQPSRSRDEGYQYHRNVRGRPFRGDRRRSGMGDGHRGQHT
# Procedure, shortened: as §1
# OTUD5 = target: T5, OTUD5 (UniProt Q96G74)
# T5 sequence (whole entry): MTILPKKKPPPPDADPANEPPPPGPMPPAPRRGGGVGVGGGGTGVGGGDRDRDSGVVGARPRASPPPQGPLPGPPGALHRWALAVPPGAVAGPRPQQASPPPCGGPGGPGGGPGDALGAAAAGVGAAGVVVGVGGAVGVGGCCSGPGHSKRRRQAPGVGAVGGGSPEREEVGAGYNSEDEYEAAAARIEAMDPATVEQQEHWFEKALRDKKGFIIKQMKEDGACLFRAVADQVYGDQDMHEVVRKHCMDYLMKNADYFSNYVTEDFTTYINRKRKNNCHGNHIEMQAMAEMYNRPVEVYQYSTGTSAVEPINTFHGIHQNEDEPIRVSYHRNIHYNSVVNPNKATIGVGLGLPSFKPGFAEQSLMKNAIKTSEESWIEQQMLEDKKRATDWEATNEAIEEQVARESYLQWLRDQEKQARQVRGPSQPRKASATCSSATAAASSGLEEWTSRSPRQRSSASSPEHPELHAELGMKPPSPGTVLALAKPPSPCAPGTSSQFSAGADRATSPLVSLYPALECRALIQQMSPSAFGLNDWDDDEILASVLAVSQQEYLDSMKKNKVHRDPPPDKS
# Procedure, shortened: as §1
# Chain of OTUB1 (Q96FW1 whole entry): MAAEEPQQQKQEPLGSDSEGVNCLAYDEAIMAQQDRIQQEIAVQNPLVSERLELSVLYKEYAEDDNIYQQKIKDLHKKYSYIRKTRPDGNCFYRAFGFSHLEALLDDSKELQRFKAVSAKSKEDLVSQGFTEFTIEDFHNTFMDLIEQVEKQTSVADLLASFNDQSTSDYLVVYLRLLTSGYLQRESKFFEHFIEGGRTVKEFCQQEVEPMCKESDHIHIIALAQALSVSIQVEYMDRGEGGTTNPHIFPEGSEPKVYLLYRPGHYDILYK
# Chain of EIF3F (O00303 whole entry): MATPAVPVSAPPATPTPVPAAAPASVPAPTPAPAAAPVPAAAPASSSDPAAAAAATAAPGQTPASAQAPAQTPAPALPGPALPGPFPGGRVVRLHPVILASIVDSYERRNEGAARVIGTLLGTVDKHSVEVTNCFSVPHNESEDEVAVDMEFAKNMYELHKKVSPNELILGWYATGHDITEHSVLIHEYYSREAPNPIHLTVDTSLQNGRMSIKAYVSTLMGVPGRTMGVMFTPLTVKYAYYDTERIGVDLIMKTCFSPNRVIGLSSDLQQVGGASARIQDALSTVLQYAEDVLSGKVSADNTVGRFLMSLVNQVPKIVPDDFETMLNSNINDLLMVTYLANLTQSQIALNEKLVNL
# Chain of ATXN3 (P54252 whole entry): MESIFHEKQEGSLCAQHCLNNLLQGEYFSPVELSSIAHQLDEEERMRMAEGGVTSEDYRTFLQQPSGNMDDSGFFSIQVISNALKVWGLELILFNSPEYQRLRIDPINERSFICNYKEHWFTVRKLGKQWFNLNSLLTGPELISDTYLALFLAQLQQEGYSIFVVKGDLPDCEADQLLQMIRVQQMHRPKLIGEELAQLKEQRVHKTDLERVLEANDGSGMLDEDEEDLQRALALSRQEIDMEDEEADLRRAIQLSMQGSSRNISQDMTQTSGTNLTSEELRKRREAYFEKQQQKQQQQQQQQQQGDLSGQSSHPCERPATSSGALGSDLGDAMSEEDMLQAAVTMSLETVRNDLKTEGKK
# Chain of EIF3H (O15372 whole entry): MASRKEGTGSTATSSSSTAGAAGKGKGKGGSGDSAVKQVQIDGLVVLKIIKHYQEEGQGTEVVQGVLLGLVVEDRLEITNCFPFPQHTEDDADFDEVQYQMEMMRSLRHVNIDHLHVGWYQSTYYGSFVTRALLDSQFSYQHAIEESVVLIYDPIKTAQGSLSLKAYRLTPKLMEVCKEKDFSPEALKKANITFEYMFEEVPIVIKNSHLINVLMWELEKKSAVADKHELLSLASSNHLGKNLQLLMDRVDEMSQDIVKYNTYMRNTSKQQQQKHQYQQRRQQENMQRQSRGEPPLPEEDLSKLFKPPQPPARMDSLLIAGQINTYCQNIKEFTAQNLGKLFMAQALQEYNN
compound,measurement,setting,value
CC1(NC(=O)CCl)CCS(=O)(=O)C1 (centres undefined),log2 ratio of Biotin-Ahx-Ub-VS probe labelling,ALG13,-0.0745
same,log2 ratio of Biotin-Ahx-Ub-VS probe labelling,ATXN3,-0.753
same,log2 ratio of Biotin-Ahx-Ub-VS probe labelling,BAP1,-1.37 (active)
same,log2 ratio of Biotin-Ahx-Ub-VS probe labelling,EIF3F,-0.345
same,log2 ratio of Biotin-Ahx-Ub-VS probe labelling,EIF3H,0.186
same,log2 ratio of Biotin-Ahx-Ub-VS probe labelling,FAM105A,0.0573
same,log2 ratio of Biotin-Ahx-Ub-VS probe labelling,OTUB1,-0.246
same,log2 ratio of Biotin-Ahx-Ub-VS probe labelling,OTUD4,-0.934
same,log2 ratio of Biotin-Ahx-Ub-VS probe labelling,OTUD5,-0.673
